Results taken from PubChem BioAssay.
Activity calls are given as the source filed them.

Key:
[1] = system: PRMT1 (protein arginine N-methyltransferase 1); experiment: PRMT1 binders on small-molecule microarrays, primary screen, biochemical, small-molecule microarray, 635 nm fluorescence (AID 1088); details: small-molecule microarray binding, higher = more signal;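 note: binding of Prmt1 protein to compounds spotted on small-molecule microarray slides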
[2] = yeast growth modulation, basal conditions, primary screen, YJM789 clinical isolate, OD600, 24 h (AID 1089);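 note: growth of clinical yeast isolate S. cerevisiae YJM 789 seeded 1000 cells per well; test concentration not given here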; details: S. cerevisiae YJM789 growth, higher = more signal, called active from +8 up or from −8 down
[3] = fission yeast growth modulation, primary screen, strain 972, OD600, 24 h, no modulator (AID 1090);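 note: basal condition with compound alone and no growth modifier present; test concentration not given here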; details: S. pombe 972 growth, higher = more signal, called active from +8 up or from −8 down
[4] = S. cerevisiae growth modulation with rapamycin, primary screen, strain BY4716, OD600, 96 h (AID 1091); details: higher = more signal, called active from +8 up or from −8 down; note: test concentration not given here
[5] = target: Torsin-1A-interacting protein 2 (Homo sapiens) (UniProt Q8NFQ8); experiment: LULL1 binders on small-molecule microarray, primary screen, cell lysate, human LULL1 lysate, 635/667 nm fluorescence (AID 1092); details: hLULL1 lysate binding, 635 nm fluorescence, higher = more signal;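 note: probe is lysate of COS7 cells overexpressing human LULL1; score merges per-feature 667 nm fluorescence with signal-to-noise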
Sequence of Torsin-1A-interacting protein 2 (Homo sapiens) (Q8NFQ8 whole entry, looked up): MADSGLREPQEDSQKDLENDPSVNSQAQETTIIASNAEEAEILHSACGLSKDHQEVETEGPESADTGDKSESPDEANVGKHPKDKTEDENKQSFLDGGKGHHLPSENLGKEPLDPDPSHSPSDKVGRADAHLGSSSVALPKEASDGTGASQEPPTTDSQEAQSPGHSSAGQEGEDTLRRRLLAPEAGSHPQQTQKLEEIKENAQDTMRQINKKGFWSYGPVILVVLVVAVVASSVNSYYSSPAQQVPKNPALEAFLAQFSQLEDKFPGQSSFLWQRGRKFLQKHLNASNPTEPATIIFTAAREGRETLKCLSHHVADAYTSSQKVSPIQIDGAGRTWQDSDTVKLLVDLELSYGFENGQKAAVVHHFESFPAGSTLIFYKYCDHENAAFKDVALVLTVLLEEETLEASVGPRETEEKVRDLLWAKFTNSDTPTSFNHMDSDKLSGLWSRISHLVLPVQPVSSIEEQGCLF

[6] = E. coli growth modulation, two-sided OD650, primary screen, E. coli filamentation project, strain DRC41, 24 h (AID 1093); details: OD650, 24 h, higher = more signal, called active from +8 up or from −8 down;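 note: MC1000 strain lacking acrAB efflux and sulA so SOS filamentation is blocked; test concentration not given here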
[7] = small-molecule microarray binders of probe aLefty2, primary screen, biochemical, biotinylated probe, 635/667 nm fluorescence (AID 1094); details: higher = more signal;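 note: score merges spot fluorescence near 667 nm with spot signal-to-noise ratio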
[8] = system: Noggin (protein binding on small-molecule microarray); experiment: Noggin binders on small-molecule microarray, primary screen, biochemical, 635/667 nm fluorescence (AID 1095); details: 635 nm fluorescence, higher = more signal;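 note: score merges 667 nm feature fluorescence with signal to noise over triplicate slides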
[9] = target: Neurogenic locus notch homolog protein 3 (Homo sapiens) (UniProt Q9UM47); experiment: NOTCH3 binders on small-molecule microarray, primary screen, biochemical, 635/667 nm fluorescence (AID 1096); details: NOTCH3 binding, 635 nm fluorescence, higher = more signal
Sequence of Neurogenic locus notch homolog protein 3 (Homo sapiens) (Q9UM47 whole entry, looked up): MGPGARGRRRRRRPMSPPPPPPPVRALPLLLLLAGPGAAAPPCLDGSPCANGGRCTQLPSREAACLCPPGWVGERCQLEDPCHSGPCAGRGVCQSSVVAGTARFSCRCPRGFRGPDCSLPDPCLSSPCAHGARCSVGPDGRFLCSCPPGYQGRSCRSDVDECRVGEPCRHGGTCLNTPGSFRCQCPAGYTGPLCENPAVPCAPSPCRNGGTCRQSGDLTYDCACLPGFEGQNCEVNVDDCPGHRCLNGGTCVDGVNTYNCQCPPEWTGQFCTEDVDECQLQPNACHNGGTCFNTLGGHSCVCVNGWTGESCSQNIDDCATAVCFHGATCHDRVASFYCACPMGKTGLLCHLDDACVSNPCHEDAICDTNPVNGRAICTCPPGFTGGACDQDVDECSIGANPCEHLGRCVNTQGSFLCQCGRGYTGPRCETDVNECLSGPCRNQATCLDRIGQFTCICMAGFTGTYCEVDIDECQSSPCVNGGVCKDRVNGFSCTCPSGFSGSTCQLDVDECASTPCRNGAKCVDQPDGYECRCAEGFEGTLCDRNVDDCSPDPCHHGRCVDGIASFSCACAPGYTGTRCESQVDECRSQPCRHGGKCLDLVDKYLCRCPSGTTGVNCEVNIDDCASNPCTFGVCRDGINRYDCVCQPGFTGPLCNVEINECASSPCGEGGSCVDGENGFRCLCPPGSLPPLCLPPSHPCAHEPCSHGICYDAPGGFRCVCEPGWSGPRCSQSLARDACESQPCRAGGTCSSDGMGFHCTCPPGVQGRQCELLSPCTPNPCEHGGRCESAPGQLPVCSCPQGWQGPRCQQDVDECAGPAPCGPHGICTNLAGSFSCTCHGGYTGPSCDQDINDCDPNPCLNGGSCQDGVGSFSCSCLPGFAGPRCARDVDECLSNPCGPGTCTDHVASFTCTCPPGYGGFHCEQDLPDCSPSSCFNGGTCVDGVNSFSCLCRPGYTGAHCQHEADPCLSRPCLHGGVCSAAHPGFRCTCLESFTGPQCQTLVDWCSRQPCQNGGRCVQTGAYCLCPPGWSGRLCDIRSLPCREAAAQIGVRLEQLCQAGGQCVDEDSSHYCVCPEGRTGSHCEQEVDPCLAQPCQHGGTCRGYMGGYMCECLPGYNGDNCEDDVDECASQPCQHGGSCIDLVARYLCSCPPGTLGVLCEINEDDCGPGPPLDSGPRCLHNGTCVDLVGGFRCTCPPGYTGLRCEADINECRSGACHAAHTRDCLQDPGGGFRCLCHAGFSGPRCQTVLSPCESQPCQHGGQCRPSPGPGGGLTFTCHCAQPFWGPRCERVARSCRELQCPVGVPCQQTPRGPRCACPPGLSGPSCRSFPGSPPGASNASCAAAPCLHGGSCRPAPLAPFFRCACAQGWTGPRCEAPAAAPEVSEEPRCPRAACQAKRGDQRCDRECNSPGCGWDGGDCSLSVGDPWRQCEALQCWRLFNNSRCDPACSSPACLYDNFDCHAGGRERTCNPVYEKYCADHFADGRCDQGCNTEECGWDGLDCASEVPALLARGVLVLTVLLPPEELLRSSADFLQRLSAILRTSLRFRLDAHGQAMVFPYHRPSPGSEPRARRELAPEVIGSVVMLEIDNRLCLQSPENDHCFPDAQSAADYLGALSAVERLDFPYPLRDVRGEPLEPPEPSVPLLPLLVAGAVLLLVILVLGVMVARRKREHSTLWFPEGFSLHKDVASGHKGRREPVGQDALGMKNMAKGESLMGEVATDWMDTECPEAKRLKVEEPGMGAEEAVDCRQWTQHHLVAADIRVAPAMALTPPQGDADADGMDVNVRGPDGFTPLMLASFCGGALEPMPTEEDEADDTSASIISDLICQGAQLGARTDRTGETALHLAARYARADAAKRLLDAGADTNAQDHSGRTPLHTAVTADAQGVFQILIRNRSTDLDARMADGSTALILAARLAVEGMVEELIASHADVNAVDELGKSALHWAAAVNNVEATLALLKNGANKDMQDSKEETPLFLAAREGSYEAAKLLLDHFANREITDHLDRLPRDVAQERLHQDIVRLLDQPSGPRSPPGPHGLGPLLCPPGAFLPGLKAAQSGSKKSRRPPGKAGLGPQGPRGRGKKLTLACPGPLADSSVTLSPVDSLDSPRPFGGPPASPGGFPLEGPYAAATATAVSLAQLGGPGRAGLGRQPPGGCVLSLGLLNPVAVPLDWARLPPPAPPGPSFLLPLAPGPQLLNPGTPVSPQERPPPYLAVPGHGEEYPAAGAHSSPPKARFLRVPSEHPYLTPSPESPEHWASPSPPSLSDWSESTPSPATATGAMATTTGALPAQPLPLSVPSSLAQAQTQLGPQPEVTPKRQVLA

[10] = small-molecule microarray binders of probe aEGFR, primary screen, biochemical, biotinylated probe, 635/667 nm fluorescence (AID 1097); details: higher = more signal;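 note: probe is a biotinylated anti-EGFR antibody binding compounds printed on slides; score combines fluorescence near 667 nm and signal to noise of each spot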
[11] = system: Plasmodium falciparum Sir2 (PF13_0152, Sir2A); experiment: pfSir2 binders on small-molecule microarrays, primary screen, biochemical, small-molecule microarray, 635 nm fluorescence (AID 1098); details: small-molecule microarray binding, fluorescence 635 nm; higher = more signal;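 note: score merges spot fluorescence intensity with its signal-to-noise ratio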
[12] = small-molecule microarray binders of probe aDKK1, primary screen, biochemical, biotinylated probe, 635/667 nm fluorescence (AID 1099); details: higher = more signal;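 note: score merges 667nm spot fluorescence with signal to noise across triplicate slides; reference of the scale not given here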
[13] = small-molecule microarray binders of probe aCHRDL2, primary screen, biochemical, biotinylated probe, 635/667 nm fluorescence (AID 1100); details: higher = more signal
[14] = splicing luciferase reporter signal modulators, primary screen, spliceosome inhibition project, cell-based, HEK293, splice +/- reporter (AID 1101); details: luminescence, 24 h, higher = more signal, called active from +8 up or from −8 down;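 note: HEK293 cells carrying a splicing-competent luciferase reporter gene; test concentration not given here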
[15] = target: Fibroblast growth factor 10 (Homo sapiens) (UniProt O15520); experiment: FGF10 binders on small-molecule microarrays, primary screen, biochemical, small-molecule microarray, 635 nm fluorescence (AID 1102); details: FGF10 binding, fluorescence 635 nm, higher = more signal
Sequence of Fibroblast growth factor 10 (Homo sapiens) (O15520 whole entry, looked up): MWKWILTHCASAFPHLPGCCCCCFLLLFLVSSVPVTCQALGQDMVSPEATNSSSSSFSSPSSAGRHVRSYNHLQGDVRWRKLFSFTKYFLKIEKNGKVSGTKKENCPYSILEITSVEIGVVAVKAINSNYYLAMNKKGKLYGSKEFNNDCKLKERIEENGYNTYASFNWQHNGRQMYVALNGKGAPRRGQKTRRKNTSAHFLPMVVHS

[16] = system: glycogen synthase kinase-3 (GSK3A per assay name; protocol says GSK3B); experiment: GSK3 binders on small-molecule microarrays, primary screen, biochemical, small-molecule microarray, 635 nm fluorescence, GSK3A (AID 1103); details: small-molecule microarray binding, fluorescence 635 nm; higher = more signal; note: the record names both GSK3A and GSK3B
[17] = target: Epidermal growth factor receptor (Homo sapiens) (UniProt P00533); experiment: EGFR binders on small-molecule microarrays, primary screen, biochemical, small-molecule microarray, 635 nm fluorescence (AID 1104); details: EGFR binding, higher = more signal;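 note: score merges 667 nm emission intensity with spot signal to noise over triplicate slides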
Sequence of Epidermal growth factor receptor (Homo sapiens) (P00533 whole entry, looked up): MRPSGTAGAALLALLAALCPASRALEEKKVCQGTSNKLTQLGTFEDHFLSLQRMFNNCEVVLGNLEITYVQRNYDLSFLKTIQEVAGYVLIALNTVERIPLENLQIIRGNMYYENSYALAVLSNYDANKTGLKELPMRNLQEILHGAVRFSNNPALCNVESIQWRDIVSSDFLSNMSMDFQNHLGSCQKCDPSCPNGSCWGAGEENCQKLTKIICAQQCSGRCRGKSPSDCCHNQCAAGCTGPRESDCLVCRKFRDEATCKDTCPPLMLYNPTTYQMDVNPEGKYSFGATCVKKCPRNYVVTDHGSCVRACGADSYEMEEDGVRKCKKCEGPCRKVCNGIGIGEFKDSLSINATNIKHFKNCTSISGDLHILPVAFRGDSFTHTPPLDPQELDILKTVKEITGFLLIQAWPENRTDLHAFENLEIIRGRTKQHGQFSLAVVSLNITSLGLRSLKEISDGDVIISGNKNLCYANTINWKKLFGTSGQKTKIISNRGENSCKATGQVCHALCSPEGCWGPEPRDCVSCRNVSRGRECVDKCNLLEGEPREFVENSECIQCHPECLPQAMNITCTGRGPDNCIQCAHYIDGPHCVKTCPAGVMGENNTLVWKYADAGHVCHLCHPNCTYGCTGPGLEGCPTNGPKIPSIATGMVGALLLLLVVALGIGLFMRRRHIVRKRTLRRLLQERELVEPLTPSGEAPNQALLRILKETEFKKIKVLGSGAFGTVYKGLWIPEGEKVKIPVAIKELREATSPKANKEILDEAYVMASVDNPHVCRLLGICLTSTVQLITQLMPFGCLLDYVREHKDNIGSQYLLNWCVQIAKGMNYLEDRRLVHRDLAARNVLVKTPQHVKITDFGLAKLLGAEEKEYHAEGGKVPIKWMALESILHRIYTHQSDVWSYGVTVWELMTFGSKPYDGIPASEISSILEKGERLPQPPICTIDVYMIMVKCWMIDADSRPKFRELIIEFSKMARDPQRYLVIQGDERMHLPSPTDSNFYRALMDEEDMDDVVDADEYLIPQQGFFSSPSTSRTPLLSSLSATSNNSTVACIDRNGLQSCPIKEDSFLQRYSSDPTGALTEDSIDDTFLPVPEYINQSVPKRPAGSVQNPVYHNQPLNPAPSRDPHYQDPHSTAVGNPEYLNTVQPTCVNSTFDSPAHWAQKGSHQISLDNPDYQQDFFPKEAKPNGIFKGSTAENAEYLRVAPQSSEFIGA

[18] = target: Follistatin-related protein 3 (Homo sapiens) (UniProt O95633); experiment: FSTL3 binders on small-molecule microarrays, primary screen, biochemical, small-molecule microarray, 635 nm fluorescence (AID 1105); details: FSTL3 binding, higher = more signal;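 note: score merges emission near 667 nm and signal to noise per printed spot across three slides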
Sequence of Follistatin-related protein 3 (Homo sapiens) (O95633 whole entry, looked up): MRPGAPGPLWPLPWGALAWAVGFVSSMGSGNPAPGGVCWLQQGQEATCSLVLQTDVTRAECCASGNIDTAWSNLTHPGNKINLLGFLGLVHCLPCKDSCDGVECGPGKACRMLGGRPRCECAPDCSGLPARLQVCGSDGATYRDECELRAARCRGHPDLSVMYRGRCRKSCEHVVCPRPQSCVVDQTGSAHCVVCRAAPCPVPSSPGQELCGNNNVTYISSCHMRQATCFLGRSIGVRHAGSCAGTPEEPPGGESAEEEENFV

[19] = target: Dickkopf-related protein 1 (Homo sapiens) (UniProt O94907); experiment: DKK1 binders on small-molecule microarrays, primary screen, biochemical, small-molecule microarray, 635 nm fluorescence scan (AID 1106); details: DKK1 binding, higher = more signal;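 note: score merges emission near 667 nm with signal to noise over three replicate slides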
Sequence of Dickkopf-related protein 1 (Homo sapiens) (O94907 whole entry, looked up): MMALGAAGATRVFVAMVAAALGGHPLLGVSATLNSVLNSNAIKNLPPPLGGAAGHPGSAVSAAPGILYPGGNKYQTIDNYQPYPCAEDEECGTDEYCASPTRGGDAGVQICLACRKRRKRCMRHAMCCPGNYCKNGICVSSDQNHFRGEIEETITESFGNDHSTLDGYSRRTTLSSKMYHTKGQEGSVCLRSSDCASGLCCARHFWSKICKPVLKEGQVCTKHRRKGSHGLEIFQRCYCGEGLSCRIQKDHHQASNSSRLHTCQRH

[20] = system: Inhibin beta A chain (activin A); experiment: INHBA (activin A) binders on microarrays, primary screen, biochemical, small-molecule microarray, 635 nm fluorescence scan (AID 1107); details: small-molecule microarray binding, higher = more signal;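 note: mouse activin A protein probed at 4.33 µg/mL on printed slides; score merges bound-protein fluorescence near 667 nm with spot signal-to-noise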

Structure (SMILES)	composite z-score [1]	z-score [2]	z-score [3]	z-score [4]	composite z-score [5]	z-score [6]	composite z-score [7]	composite z-score [8]	composite z-score [9]	composite z-score [10]	composite z-score [11]	composite z-score [12]	composite z-score [13]	z-score [14]	composite z-score [15]	composite z-score [16]	composite z-score [17]	composite z-score [18]	composite z-score [19]	composite z-score [20]
C=CCNC(=O)[C@H]1[C@@H]2C(=O)O[C@@H](c3ccccc3)[C@@H](c3ccccc3)N2[C@@H](c2ccccc2OCCO)[C@]12C(=O)N(C(=O)OCCOC)c1ccccc12	1.51	1.5 (inactive)	2.05 (inactive)	5.15 (inactive)	2.78	-0.513 (inactive)	-0.196	0.786	1.12	-0.0828	1.58	0.125	0.0274	-1.24 (inactive)	1.08	1.28	0.341	0.616	0.239	-0.101
CCCCC(=C=CC[C@@H](O)c1cccc(OCCO)c1)C[C@@H](O)COCc1ccccc1	0.554	-0.59 (inactive)	-1.95 (inactive)	-0.601 (inactive)	0.866	1.84 (inactive)	-0.274	-0.0311	-0.184	-0.188	0.377	-0.17	-0.325	-1.21 (inactive)	0.483	0.0702	-1.35	-0.526	-0.274	0.211
COc1ccc([Si](C)(C)[C@@H]2[C@@H](CC(=O)N(CCO)Cc3ccccc3)O[C@]3(C(=O)N(Cc4ccc(N5CCC5=O)cc4)c4ccccc43)[C@H]2C)cc1	-0.0625	0.127 (inactive)	-0.246 (inactive)	1.87 (inactive)	0.628	1.31 (inactive)	0.536	0.343	-0.0568	-0.199	1.41	-0.26	0.618	-1.9 (inactive)	0.0525	-0.808	0.359	0.953	0.919	0.0242
O=C1C2C=CC(C(O)c3cccs3)N(Nc3ccccc3)C2C(=O)N1c1ccccc1 (stereo not given)	-0.435	0.521 (inactive)	-0.175 (inactive)	0.231 (inactive)	3.11	0.0249 (inactive)	-0.0329	-0.448	0.365	-0.0583	0.695	0.742	0.467	-0.145 (inactive)	0.0597	-0.828	0.0148	-0.03	0.034	1.42
CN(C)CCCCNC(=O)[C@H]1C[C@H]2C(=O)NCC(=O)N2[C@H]1c1cccc(OCCO)c1	0.826	0.259 (inactive)	1.06 (inactive)	-0.431 (inactive)	1.6	0.52 (inactive)	-0.121	0.938	1.01	-0.3	0.828	-0.173	0.084	-0.706 (inactive)	1.02	-0.54	0.138	0.186	0.168	-0.09
COCCCN1C(=O)[C@@]2(Cc3ccccc31)c1ccccc1C(=O)N(Cc1ccccc1OC)[C@H]2c1ccc(CO)cc1	0.727	-1.14 (inactive)	-0.2 (inactive)	-1.33 (inactive)	1.04	0.258 (inactive)	0.0224	-0.913	-0.274	-0.108	-0.909	0.612	0.9	0.307 (inactive)	-0.426	-0.428	-0.352	0.154	0.514	0.157
C[N+](C)(C)CCCCCCNC(=O)[C@@H]1C[C@@H]2C(=O)N[C@@H](Cc3ccccc3)C(=O)N2[C@@H]1c1ccc(O)cc1	1.54	-0.351 (inactive)	-0.193 (inactive)	-0.496 (inactive)	3.06	-0.0343 (inactive)	-0.183	1.46	1.04	0.0144	1.61	-0.409	-0.578	0.372 (inactive)	1.21	0.89	0.776	1.48	0.92	0.633
CC(C)CNC(=O)[C@@H]1c2ccccc2C(=O)N(C2Cc3ccccc3C2)[C@H]1c1ccc(CO)cc1	0.962	-0.226 (inactive)	-0.59 (inactive)	-0.434 (inactive)	2.59	2.01 (inactive)	0.159	-0.646	-0.145	-0.311	1.41	-0.0818	0.435	-0.179 (inactive)	-0.127	-0.0545	-0.267	-0.192	-0.777	0.245
COc1ccc(NN2C(C(O)c3cc(C(F)(F)F)cc(C(F)(F)F)c3)C=CC3C(=O)N(C4CCCCC4)C(=O)C32)cc1 (stereo not given)	1.28	-0.0995 (inactive)	0.495 (inactive)	0.518 (inactive)	2.59	-0.804 (inactive)	0.849	0.535	1.06	0.705	1.12	1.28	0.751	-1.08 (inactive)	0.37	0.977	0.0981	0.384	-0.292	0.639
COCCOC(=O)N1C(=O)[C@@]2(c3cc(C#CC4=CCCCC4)ccc31)[C@H](c1ccc(OCCO)cc1)N1[C@H](c3ccccc3)[C@H](c3ccccc3)OC(=O)[C@H]1[C@@H]2C(=O)N1CCCCCCC1	1.54	-1.06 (inactive)	-0.301 (inactive)	1.89 (inactive)	2.96	3.25 (inactive)	1.18	1.21	1.07	0.604	0.959	1.43	1.16	-1.07 (inactive)	1.02	1.33	0.513	1.46	1.01	1.7
